# Screens deposited in PubChem by several laboratories.
# Most compounds without a hit are left out; they make up all but 22% or so of the library.
# CYP2C9 act: human CYP2C9 activators, primary screen, biochemical, luminescence; AID 1024, 2008; hit rate 1.4% among 96,000; recombinant CYP2C9, luciferin-H conversion; stronger effect = higher value; factor 1 = untreated enzyme, 0 = blocked; activation factor at 5 µM; Cytochrome P450 2C9 (Homo sapiens), P11712;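 active means activation factor of 2 or more for CYP2C9 at a 5 µM dose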;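 further: 0 = sulfaphenazole-blocked wells and 1 = vehicle-only wells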
# Target sequence (P11712 whole entry, looked up): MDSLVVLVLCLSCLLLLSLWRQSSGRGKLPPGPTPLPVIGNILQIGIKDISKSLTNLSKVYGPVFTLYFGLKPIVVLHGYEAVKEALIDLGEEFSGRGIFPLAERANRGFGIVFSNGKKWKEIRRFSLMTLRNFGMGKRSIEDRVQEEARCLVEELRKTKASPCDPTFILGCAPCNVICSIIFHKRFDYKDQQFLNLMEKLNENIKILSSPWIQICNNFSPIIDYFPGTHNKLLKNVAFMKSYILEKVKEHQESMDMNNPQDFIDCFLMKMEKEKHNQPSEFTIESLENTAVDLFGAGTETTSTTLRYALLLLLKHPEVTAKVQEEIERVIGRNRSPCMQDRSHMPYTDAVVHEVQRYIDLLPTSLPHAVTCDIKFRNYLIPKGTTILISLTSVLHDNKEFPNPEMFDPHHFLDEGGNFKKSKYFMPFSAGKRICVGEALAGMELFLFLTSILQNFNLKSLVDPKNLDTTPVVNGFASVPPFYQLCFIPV
# CYP2C9 inh: blockers of cytochrome P450 2C9 activity – biochemical, luminescence, ADME assay, primary screen; inhibition, % at 5 µM; CYP2C9 Supersomes, luciferin-H conversion; hit rate 20% among 96,000; AID 777, 2007; P11712;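 active means blocking of liver enzyme CYP2C9 beyond about 50% at 5 µM, limit read from the data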
# CYP2C19 inhib: blockers of cytochrome P450 2C19 activity – biochemical, luminescence, ADME assay, primary screen | CYP2C19 Supersomes, luciferin-H EGE luminescence, 30 min | hit rate 21% among 96,000 | inhibition, % at 5 µM | AID 778, 2007;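 active means CYP2C19 inhibition above a set limit at 5 µM in the primary screen, cut at about 50% in these data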;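 further: plate controls were negative control wells for no effect and 2.5 mM tranylcypromine positive control for full effect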
# Measles CPE: compounds protecting cells from measles virus cytopathic effect, primary screen, measles RdRp inhibitor project, single point, MLSMR library, absorbance | Measles virus-infected cells, CPE protection | protection (pct of control), % at 4 µM | hit rate 1.5% among 140,000; in the data active means protection mostly above about 24%, no sharp cut-off; inactive means mostly below about 26%
# CYP2C19 act: human CYP2C19 activators, primary screen, biochemical, luminescence | recombinant CYP2C19, luciferin-H EGE luminescence; stronger effect = higher value; 0 = fully inhibited enzyme, 1 = untreated enzyme | activation factor at 5 µM | 96,000 tested, under 10 active | AID 1025, 2008;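 active means activation factor of at least 2 at 5 µM in the primary screen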;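 further: 0 = wells with 2.5 mM tranylcypromine and 1 = vehicle-only wells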
# * = called active by the depositor; x = not tested or not shown.
SMILES,CYP2C9 act,CYP2C9 inh,CYP2C19 inhib,Measles CPE,CYP2C19 act
O=C1OCc2cccc3cccc1c23,1.1,-9.2,2.3,2.5,1
COc1cccc(-n2nc(-c3ccnn3-c3ccc(F)cc3)c(=O)n(C)c2=O)c1,0.2,80.1*,66.6*,6.7,0.3
Cn1c(C(=O)OCC(=O)NCCc2ccccc2)cc2sccc21,0.3,69.4*,32.2,25.1,0.7
CCOC(=O)C1=C(CSc2nc3c(cc2C#N)CN(C)CC3)OC(N)=C(C#N)C1c1ccccc1 (stereo unspecified),0.6,40.8,42.6,12.5,0.6
Cc1sc2c(=O)n3c(nc2c1C(=O)NCCCN1CCOCC1)CCCCC3,0.1,90.4*,85.5*,2.6,0.1
Cc1nnc(C)c2c(C)n(-c3ccc(Br)cc3)c(C)c12,1.2,-15.3,8.4,6.7,0.9
Nc1ccc2nn(-c3cccc4ccccc34)nc2c1,0.5,51.2*,48.7,5.7,0.5
Cn1c(C(=O)NCCCN2CCCCCC2)cc2c(=O)n(C)c3ccccc3c21,0.9,6.6,11.0,5.0,0.9
COc1cccc(-c2nn3c(-c4cccc(C)c4)nnc3s2)c1,0.2,76.4*,88.6*,12.8,0.1
COc1ccc(N(CC(=O)Nc2cccc(C(=O)O)c2)S(=O)(=O)c2c(C)noc2C)cc1,0.3,67.6*,3.6,4.3,1
CCOc1ccc(C(=O)N(Cc2ccc(OC)cc2)Cc2cc3cc(OC)ccc3[nH]c2=O)cc1,1,-1.0,-3.3,6.7,1
O=S(=O)(N1CCCCC1)n1c(Cc2ccccc2)nc2ccccc21,0.3,68.4*,85.3*,8.8,0.1
Cn1nnnc1SCCNS(=O)(=O)c1ccccc1,1,-3.5,78.2*,3.5,0.2
CC(C)C1C(C#N)=C(N)Oc2n[nH]c(C(C)(C)C)c21 (stereo unspecified),0.9,7.3,-1.5,5.7,1
CCn1c(O)c(C=NCc2cccs2)c(=O)n(CC)c1=S,0.2,83.0*,33.5,3.2,0.7
CCOC(=O)c1c(NC(=O)C2COc3ccccc3O2)sc(C(C)=O)c1C (stereo unspecified),0.5,45.8,21.9,36.6,0.8
COc1cccc(OC)c1OCC(O)CN1CCN(c2ccccc2)CC1 (stereo unspecified),1.1,-14.4,2.9,8.6,1
COc1cccc(C2=NOC(C(=O)N3CCN(Cc4ccccc4)CC3)C2)c1OC (stereo unspecified),2.1*,-110.9,16.4,1.8,0.8
CCC(=O)N1CCn2c1nc1ccccc12,0.8,19.1,-3.0,6.2,1
COc1ccc(-c2nc3c(=O)n(C)c(=O)[nH]c3n2CCc2ccccc2)cc1,0.3,72.1*,-4.5,17.9,1
COc1ccc(-n2c(Cn3nnc4ccccc43)nnc2SCC(=O)O)cc1,1,-3.4,1.1,5.4,1
Cc1ccc(OCCn2cc(C(=S)N3CCCC3)c3ccccc32)cc1C,0.4,63.2*,67.1*,37.5,0.3
COC(=O)C1=C(C)NC(=O)/C1=C\c1cccs1,0.4,57.2*,25.8,5.4,0.7
O=C1CSC(c2cccc(Cl)c2Cl)N1c1ccccn1 (stereo unspecified),x,x,x,9.4,x
COc1cc2c(cc1NC(=O)c1ccncc1)oc1ccccc12,0.1,90.7*,57.5*,5.5,0.4
SMILES,CYP2C9 act,CYP2C9 inh,CYP2C19 inhib,Measles CPE,CYP2C19 act
NCC(O)COCCC12CC3CC(CC(C3)C1)C2 (stereo unspecified),0.7,25.2,87.9*,2.1,0.1
COCCNC(=O)CSc1nc2ccc(N3CCOCC3)cc2c(=O)n1CCc1ccccc1,0.4,64.2*,60.7*,4.0,0.4
COc1cc(C=O)ccc1OCCCOc1ccccc1[N+](=O)[O-],x,x,x,8.9,x
Cn1c(C(O)c2ccccc2)nc(Cl)c1Cl (stereo unspecified),0.9,12.0,69.7*,1.2,0.3
COc1ccc(S(=O)(=O)N2CCN(C)CC2)cc1C,1.5,-46.3,13.9,5.0,0.9
COc1ccc(OCC(=O)Nc2ccccc2OC(F)F)cc1,1,4.7,48.9,31.4,0.5
CCOC(=O)N1CCN(C(=O)CN(c2cccc(C)c2)S(=O)(=O)c2ccc(C)cc2)CC1,0.3,73.6*,72.4*,13.7,0.3
Cc1ccc(OCc2nc(C#N)c(NCc3ccco3)o2)cc1,0,100.3*,90.3*,2.3,0.1
Cc1ccc(S(=O)(=O)Nc2ccc(C(=O)Nc3cc(C)on3)cc2)cc1,x,x,x,15.4,x
O=C(OCc1ccc(Cl)cc1Cl)c1cccnc1Cl,1,-0.8,74.3*,11.8,0.3
NC(=O)c1ccccc1NS(=O)(=O)c1ccc2c(c1)OCCO2,1.3,-25.4,75.9*,4.2,0.2
Cc1ccc(S(=O)(=O)N(CCCO)Cc2cc3c(C)ccc(C)c3[nH]c2=O)cc1,0.4,56.2*,8.9,15.6,0.9
Cc1ccc(S(=O)(=O)C2(C(=O)N(C)C3CCCCC3)CC2)cc1,0.9,8.1,50.3*,4.2,0.5
CCOc1ccc(NC(=O)CSCC(=O)O)cc1,1,4.8,13.4,3.1,0.9
CCOc1ccc(S(=O)(=O)N2CCCCC2)c2ccccc12,1.5,-48.6,45.4,14.9,0.5
COc1ccc(S(=O)(=O)NCc2ccccn2)cc1Cl,3.2*,-218.3,92.1*,12.6,0.1
Cc1onc(-c2ccccc2Cl)c1C(=O)N1CC(C)OC(C)C1 (stereo unspecified),1.1,-5.8,14.1,1.4,0.9
CCCn1c(CNC(=O)c2cccs2)nc2ccccc21,0.7,27.9,44.4,8.4,0.6
